Holding throughout (assay): NCI-60 one-dose screen, 48 h (100 = growth as untreated, 0 = no growth, -100 = all killed)
Common to all, as to details: 10 µM unless noted

For assay [1], the system named is HCT-15 colon.
In assay [2] the test system is HT29 colon.
Assay [3] deals with SNB-75 CNS.
The test system of assay [4] is SNB-19 CNS.
In assay [5] the test system is U251 CNS.
Assay [6] deals with PC-3 prostate.
Assay [7] concerns SK-MEL-5 melanoma.
Assay [8] concerns UACC-62 melanoma.
Assay [9] has as its system SK-MEL-28 melanoma.
For assay [10], the system named is SK-MEL-2 melanoma.
Assay [11] concerns EKVX NSCLC.
Assay [12] relates to SN12C renal.
Assay [13] has as its system UO-31 renal.
Assay [14] concerns ACHN renal.
Assay [15] relates to CAKI-1 renal.
In assay [16] the test system is A498 renal.
Assay [17] concerns CCRF-CEM leukemia.
In assay [18] the test system is MOLT-4 leukemia.
In assay [19] the test system is TK-10 renal.
The test system of assay [20] is LOX IMVI melanoma.

Drawing on PubChem BioAssay (NCI), this text covers growth for four molecules.

Compounds without any hit were thinned out: in the full panel of roughly 83,000, 20% have a hit.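 Method: cells in 96-well plates; compound added at one concentration; 48 h incubation; percent growth measured; values under 10 scored active.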 Unmarked numbers belong to inactive results. The source made the active and inactive calls.

As for `COc1ccc(-c2cnnc3c(-c4cccc(C(F)(F)F)c4)cnn23)cc1`, the growth in [1] is 68.3%; in assay [2], 63.6%; in assay [3], -26.9% (active); in assay [4] it was 50.4%; in assay [5] it was 17.5%; in [6], 63.2%. Further, the growth in assay [7] was 5.82% (active); in [8], 62.6%; in assay [9] it was 56.1%; in assay [10], 54.6%; in [11] it was 30.6%; in assay [12], 49.8%. The growth in [13] is 57.6%; in assay [14] it was 14.9%; in [15], -31.8% (active); in [16] it was 78.6%; in assay [17], 61.2%; in assay [18], 89.2%.
For `O=C(N/N=C/c1ccc(O)c(O)c1)c1sc2ccccc2c1Cl`, the growth is 33.9% in assay [1]; 105% in assay [2]; 83.2% in assay [3]; 59.4% in [4]; 59.2% in [5]; 66.6% in assay [6]. In addition, the growth is 81.8% in assay [7]; 73.8% in [8]; 56.8% in assay [9]; -13.4% (active) in assay [10]; 98.3% in assay [11]; 77.1% in [12]. Further, the growth in [13] is 61%; in assay [19] it was 109%; in assay [14] it was 62.9%; in [15], 84.7%; in assay [16], 71.4%; in assay [17], 14.1%. The growth in [18] is 43.7%.
For the molecule `BrC(Br)(Br)c1cnc2ccccc2n1`, the growth in assay [1] is 31.7%; in assay [2] it was -65.1% (active); in assay [3] it was 102%; in assay [4], 67.9%; in assay [5], 50.3%; in assay [6] it was 62.3%. In addition, the growth in assay [7] is 73.9%; in assay [8], 61.4%; in [9], 53.5%; in assay [10] it was 90.2%; in assay [11], 70.4%; in assay [12] it was 71.6%. Also, the growth in [13] was -51.1% (active); in assay [19], -57.9% (active); in assay [14], -51.6% (active); in assay [15], -29.7% (active); in assay [17], 23.2%.
For the molecule `CCCCCCOc1ccc(/C=N/Nc2cc(C)nc3ccc(Br)cc23)cc1`, the growth in assay [1] is -83.5% (active); in [2] it was -65.5% (active); in assay [3] it was -94.5% (active); in [4], -73.7% (active); in assay [5], -64.8% (active); in assay [6] it was -73% (active). Besides, the growth in assay [7] is 47.3%; in assay [20] it was -94.1% (active); in assay [9], -81.9% (active); in assay [10] it was -14% (active); in [11], -21.2% (active); in assay [12], -88.9% (active). For the same molecule, the growth in assay [13] is -97.5% (active); in [19], -85.7% (active); in assay [14], -98.3% (active); in assay [15] it was -72.4% (active); in [17], -23.3% (active); in assay [18], -51.4% (active).
